# Laboratory results reported in PubChem BioAssay AID2284142 (EPA ToxCast).
# The source made the active and inactive calls. How the source made its calls: active means hit-call score of the fitted dose curve at least 0.9, where 1 is the maximum; inactive means score below 0.9.
# Target: human Adenosine Receptor A1 Agonism, ADORA1 (gene 134) (UniProt P30542)
# Assay: ERF_FR_GPCR_hADORA1: Eurofins (ERF) G Protein-Coupled Receptor (GPCR) Radioligand Binding LeadHunter Assay for human Adenosine Receptor A1 Agonism
# Description: ERF_FR_GPCR_hADORA1 is a biochemical, single-readout assay that uses extracted gene-proteins in a cell-free assay. Measurements were taken 1 hour after chemical dosing in a 96-well plate. See A1 Human Adenosine GPCR Binding (Agonist Radioligand) Assay, Cerep.ERF_FR_GPCR_hADORA1 is an assay component calculated from the ERF_FR_GPCR_hADORA1 assay. It is designed to measure radioligand binding using a type of binding reporter as detected by scintillation counting with radiometry technology.Data from the assay component ERF_FR_GPCR_hADORA1 was analyzed at the assay endpoint, ERF_FR_GPCR_hADORA1, in the positive analysis fitting direction relative to DMSO as the negative control and baseline of activity. Using a type of binding reporter, […] activity can be used to understand changes in binding as they relate to gene ADORA1. To generalize the intended target to other relatable targets, this assay endpoint is annotated to the gpcr intended target family, where the subfamily is adenosine.
# 2) Dose Response: 90 ul of 10 mM stock -OR- 1 mg (pre-weighed) for a top concentration at 10 uM.
# Sequence of human Adenosine Receptor A1 Agonism, ADORA1 (gene 134) (P30542 whole entry, looked up): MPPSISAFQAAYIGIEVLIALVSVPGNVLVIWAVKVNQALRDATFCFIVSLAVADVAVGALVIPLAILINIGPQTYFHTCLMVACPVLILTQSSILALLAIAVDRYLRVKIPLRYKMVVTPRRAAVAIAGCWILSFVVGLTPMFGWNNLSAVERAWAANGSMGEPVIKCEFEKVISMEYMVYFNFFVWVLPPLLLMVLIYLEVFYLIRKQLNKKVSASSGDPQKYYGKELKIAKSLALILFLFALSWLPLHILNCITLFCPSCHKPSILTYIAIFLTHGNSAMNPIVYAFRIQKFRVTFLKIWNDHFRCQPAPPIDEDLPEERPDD
row,Compound,AC50
1,O=C(/C=C/c1ccc(O)cc1)CC(=O)/C=C/c1ccc(O)cc1,1920 nM (active)
